Most compounds without a hit are left out; they make up all but 12% or so of the library.
L3MBTL1 block: blocks human L3MBTL1; Q9Y468; AlphaScreen L3MBTL1–H3K9me1 peptide binding; Potency, µM (titrated, usually from 57.1 µM), inactives show at the highest dose activity, negative = inhibition, actives largely listed as inhibitors; 230,000 compounds, 0.66% hits; also: % is scaled to controls: 0 for no effect and ±100 for the full control effect; nearly all actives have a fitted effect of over 60% in size
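L3MBTL1 (50 nM) pre-complexed 30 min with biotinylated H3(1-15)K9me1 peptide (75 nM), then compounds added for 30 min at room temperature; AlphaScreen streptavidin donor/nickel chelate acceptor beads (10 ug/mL final) read after 30 min dark incubation.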
Sfp inh: Sfp phosphopantetheinyl transferase inhibition | Biochemical Sfp PPTase activity, qHTS | 310,000 compounds, 3.5% hits | Potency, µM, inactives show largest response in the series, negative = inhibition, actives largely listed as inhibitors;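 also: the enzyme is Sfp with the accession as filed and its product quenches rhodamine fluorescence; 0% = enzyme reaction without inhibitor and -100% = no enzyme wells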
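Step 1, compound plus 15 nM Sfp-PPTase, 15 min, room temperature. Step 2, add rhodamine-CoA (5 uM) and BHQ-2-YbbR (12.5 uM). Step 3, read 525/598 nm fluorescence at 0 and 30 min.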
BAZ2B block: BAZ2B (human) inhibition; AlphaScreen BAZ2B-H3K14Ac peptide displacement; Potency, µM (top dose mostly 114 µM), without a hit: at the highest dose activity change, negative = inhibition, usual class: inhibitors; 360,000 compounds, 4.4% hits; AID 504333; also: % is scaled to controls: 0 for no effect and ±100 for the full control effect; nearly all actives have a fitted effect of over 60% in size
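Multi-concentration screen (max 110 uM) measuring displacement of acetylated histone H3 peptide from BAZ2B by AlphaScreen, using 50 nM protein, 50 nM peptide and 10 ug/mL streptavidin donor plus Ni-chelate acceptor beads.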
HP1b binding inh: inhibitors of HP1-beta chromodomain binding to methylated histone tails; Potency, µM (highest dose often 114 µM), inactives show at the top dose activity change, negative = inhibition, most hits filed as inhibitors; 390,000 compounds, 0.56% hits; AlphaScreen HP1-beta / biotin-H3K9me3 peptide binding; also: nearly all actives have a fitted effect of over 70% in size
Target sequence (P83916 whole entry, looked up): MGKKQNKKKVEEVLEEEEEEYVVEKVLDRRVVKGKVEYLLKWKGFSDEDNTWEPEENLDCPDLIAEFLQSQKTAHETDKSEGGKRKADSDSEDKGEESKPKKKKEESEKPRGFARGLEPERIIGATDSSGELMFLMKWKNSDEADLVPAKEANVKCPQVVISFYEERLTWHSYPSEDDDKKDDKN
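AlphaScreen: HP1-beta (50 nM) preformed 30 min with biotin-H3(1-18)K9me3 peptide (50 nM) in PBS pH 7.4, 0.01% Tween-20. Compound added for 30 min at RT, then streptavidin donor/nickel chelate acceptor beads (10 ug/mL) for 30 min.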
JMJD2A Tudor: blocks the human JMJD2A Tudor domain | AlphaScreen JMJD2A-Tudor / H3K4me3 peptide binding | Potency, µM (highest dose often 114 µM), for inactives: at the highest dose activity change, negative = inhibition, usual class: inhibitors | 390,000 compounds, 4.4% hits; also: % is scaled to controls: 0 for no effect and ±100 for the full control effect; nearly all actives have a fitted effect of over 50% in size
G9a inh: G9a (human) methyltransferase inhibition; Q96KQ7; G9a H3K9 monomethylation, AlphaScreen, 2 h; Potency, µM (doses to about 102 µM), inactives show at the top dose activity, negative = inhibition, hits mostly inhibitors; 350,000 compounds, 8.8% hits; AID 504332; also: % is scaled to controls: 0 for no effect and ±100 for the full control effect; nearly all actives have a fitted effect of over 75% in size
Target sequence (Q96KQ7 913-1193 limits assumed): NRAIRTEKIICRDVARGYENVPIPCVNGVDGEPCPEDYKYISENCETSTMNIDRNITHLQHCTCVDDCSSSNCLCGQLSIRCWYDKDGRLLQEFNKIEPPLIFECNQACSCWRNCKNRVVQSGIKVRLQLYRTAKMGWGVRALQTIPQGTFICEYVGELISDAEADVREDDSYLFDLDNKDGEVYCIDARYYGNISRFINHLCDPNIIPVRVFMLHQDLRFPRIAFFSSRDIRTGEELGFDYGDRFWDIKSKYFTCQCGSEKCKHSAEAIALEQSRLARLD
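Quantitative HTS format: methyltransferase activity on a biotin-tagged H3K9 peptide is measured by AlphaScreen, using a rabbit anti-monomethyl-H3K9 antibody with streptavidin donor and anti-IgG acceptor beads. Final levels are 20 nM enzyme, 500 nM peptide, 20 uM SAM; 2 h RT.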
* marks the source's active call; other numbers are inactive results; ? = inconclusive; . = no result given; ! = a repeat was not active; [ ] = dose if it differs, or a comment. Calls follow the shape of the dose curve; as a rule, active = well fitted curve in the direction sought with a large enough effect; inconclusive = small, poorly fitted or top-dose-only effect, or another doubt; inactive = no such curve, though single readings can be large; an effect the other way counts as inactive or inconclusive. Potency is read from the fitted curve at half-maximal effect.

SMILES	L3MBTL1 block	Sfp inh	BAZ2B block	HP1b binding inh	JMJD2A Tudor	G9a inh
CC(C)Sc1ncc(Cl)c(C(=O)Nc2ccc(S(=O)(=O)N(C)c3ccccc3)cc2)n1	.	.	-35%	1%	-33%	?
OC(COCc1ccccc1)COCc1ccccc1	.	.	.	24%	8%	.
CCOc1cc(CNCCc2ccc(S(N)(=O)=O)cc2)ccc1OCc1ccc(Cl)cc1	-4%	8.9µM*	4%[57.1 µM]	10%	-21%	10%
O=C(O)CNCC1COc2ccccc2O1 (stereo not given)	6%	-14%	?	11%	4µM*	18µM*
COc1cc(OC)c(NC(=O)N2CCOCC2)cc1Cl	1%	15%	5%	21%	-21%	.
c1ccc2c3c([nH]c2c1)-c1[nH]ncc1CC3	-6%	3%	?	-17%	?	35µM*
CCOC(=O)c1c(-c2cccs2)csc1NC(=O)CC(C)C	.	-12%	36%	153%	77%	19%[12.7 µM]
Cc1ccc(S(=O)(=O)c2nc(-c3ccccc3)oc2NCCN2CCOCC2)cc1	1%	-9%	-29%	-7%	-7%[11.4 µM]	?
CCCCCCN1C=C/C(=C\C=C(C#N)C#N)c2ccccc21	-16%	5%	3.2µM*	?	2.8µM*	7.1µM*
COc1ccc(CCNc2nc(-c3ccc(F)cc3)c(CC(=O)O)s2)cc1OC	.	35µM*	-30%	?	-28%	7.1µM*
COC(=O)CN1CC(=O)c2ccccc2S1(=O)=O	.	-8%	.	45%	-26%	.
Cc1cc2cc(C(c3nnnn3Cc3ccco3)N3CCc4ccccc4C3)c(=O)[nH]c2cc1C (stereo not given)	.	11µM*	45µM*	12%	-35%	?
O=S(=O)(N/N=C\c1ccc2c(c1)OCO2)c1ccccc1	.	7%	-15%	47%	-3%	.
COC(=O)C1=C(C(=O)OC)[C@@H]2N(C)c3ccccc3[C@@]23C[C@@H](C(=O)OC)N(S(=O)(=O)c2ccc4c(c2)OCCN4C)C3=N1	.	5%	.	.	.	.
COCC(=O)Oc1c(Sc2ccccc2[N+](=O)[O-])c(C)nn1C(C)(C)C	-21%	?	?	2%	-13%	22µM*
O=C(O)c1ccccc1N/C=C\[N+](=O)[O-]	.	56µM*	13%	15%	-31%	67%
CC(=O)c1sc(Nc2ccccn2)nc1C	-2%	-6%	50µM*	28%	10%	-6%[59 µM]
CCc1ccc2c(CN3CCN(S(=O)(=O)c4ccccc4F)CC3)cc(=O)oc2c1	1%	.	.	62%	-8%	.
COCCn1c(=O)c(-c2ccc(F)cc2)nc2cnc(Oc3ccc(OC)cc3)nc21	.	5%	.	.	.	4%[12.7 µM]
O=c1[nH]c2cc3c(cc2cc1CN(CCc1ccccc1)Cc1nnnn1CC1CCCO1)OCO3 (stereo not given)	.	56µM*	-22%	26%	-7%	?
O=C(Nc1cccc(-c2nc3cc(Cl)ccc3o2)c1)c1ccc(F)cc1	.	.	3%	38%	-10%	8%[59 µM]
CC(=O)N1CCC2(CC1)OC(=O)C(C)=C2C(=O)Nc1cc(C)ccc1C	.	.	2%	-6%	-16%	0%[59 µM]
COc1ccc(N(CC(=O)N2CCc3ccccc3C2)S(C)(=O)=O)cc1Cl	8%	-5%	-38%	30%	1%	50µM*
O=C(NNc1c2ccccc2nc2ccccc12)c1ccc(O)cc1O	?	-14%	20µM*	?	40µM*	?
c1ccc2c(CN3CCOCC3)c3ccccc3c(CN3CCOCC3)c2c1	-4%	-13%	-33%	22%	-17%	?
SMILES	L3MBTL1 block	Sfp inh	BAZ2B block	HP1b binding inh	JMJD2A Tudor	G9a inh
O=S(=O)(c1ccc(Br)cc1)c1nnn2c1nc(NCc1ccc3c(c1)OCO3)c1sccc12	.	.	-21%	0%	-22%	-23%[59 µM]
CC(C)CN(C(=O)c1cccc(F)c1)c1c(N)n(CC(C)C)c(=O)[nH]c1=O	.	-1%	11%	17%	11%	22%
Cc1ccc(S(=O)(=O)CCC(=O)Nc2ccc3c(c2)OCO3)cc1	-10%	-75%	4%	7%	-8%	18%[12.7 µM]
Cn1c2ccccc2c2cc(C(=O)N3CCOCC3)sc21	-9%	45µM*	-25%	20%	2%	?
COc1cccc(CNC(=O)c2ccccc2SCC(=O)N2CCCC2)c1	-4%	.	-5%	17%	-17%	3%[2.33 µM]
CCCn1c(N2CCN(CC(=O)Nc3ccc4c(c3)OCCO4)CC2)nc2ccccc21	4%	-4%	?	27%	?	50µM*
CCN(CC)CCOc1nc(C)nc2c1oc1ccccc12	5%	4%	?	27%	?	50µM*
CCN(CC)c1ccc(NC(=O)COC(=O)CCC(=O)c2cccs2)cc1	-18%	.	45µM*	?	?	-15%[2.33 µM]
COc1ccc2ccccc2c1-c1sc(Nc2ccccc2)n[n+]1-c1ccc(F)cc1	-12%	-16%	32µM*	?	40µM*	50µM*
CCOC(=O)Cn1c2ccc(F)cc2c2nc(C)sc21	.	-12%	11%	37%	-1%	-47%
COc1ccc(C(=O)Nc2ccnn2C2CCN(Cc3cnn(C)c3)CC2)cc1	.	5%	-7%[57.1 µM]	28%	-23%	29%
COc1cc(C2C(C(=O)c3ccco3)=C(O)C(=O)N2CCc2ccccc2)ccc1O (stereo not given)	-13%	5%	?	16%	?	40µM*
CCCCC(=O)NC(=S)NNS(=O)(=O)c1ccccc1	18%	?	-1%	-19%	?	?
COc1cc(/C=N/Nc2nc3ccccc3[nH]c2=O)ccc1O	8%	0%	-23%	21%	-6%	5%
COc1ccc(OCc2cc(C3Nc4ccccc4C(=O)N3Cc3ccccc3)ccc2OC)cc1 (stereo not given)	.	.	.	.	-20%	.
C=C(C)C(=O)N1CCN(C(=O)C(=C)C)c2ccccc21	.	.	.	32%[57 µM]	-8%	.
Cc1ccnc(NC(=S)NC(=O)c2cncc(Br)c2)c1	4%	9%	-39%	24%	3%	0.63µM*
Cc1cccc(N2C(=O)CSC23CCCCC3)c1	16%	12%	4%	20%	-16%	-2%
CN(C)c1ccc(NC(=O)CSc2nnc(-c3cccs3)n2Cc2ccco2)cc1	.	1%	45µM*	?	40µM*	10µM*
O=S1(=O)N=C2CCCCCN2C(c2ccc(F)cc2)N1 (stereo not given)	-3%	-2%	-14%	26%	-14%	3%
COc1ccc(NC2c3ncccc3C(=O)N2Cc2cccs2)cc1 (stereo not given)	-1%	?	71µM*	?	?	50µM*

Source: PubChem BioAssay (National Center for Advancing Translational Sciences (NCATS))
